“And” between values parts separate entries of the source, which are not always exact repeats. Equal values may be shown once. Unmarked numbers belong to inactive results. The source made the active and inactive calls.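 The calls were made as follows: active = fitted half-maximal concentration AC50 at or below ten times the highest valid tested dose, with signal falling as DNA is displaced (actives reach about 34 µM in these data); inconclusive = flat fit at moderate signal loss, or poor fit quality; inactive = the rest, including signal rising instead of falling.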
assay: acridine orange-DNA binding displacement – biochemical, fluorescence polarization, cherry-picked samples, set 2, artefact control for KSHV LANA DNA-binding inhibitor project, dose response (AID 504727); conditions: series mostly up to 35 µM; activity change, negative = DNA displacement: at the top concentration;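 as to activity change, negative = DNA displacement: 0% = median of neutral control wells and -100% = mitoxantrone positive control wells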

Row | SMILES | activity change, negative = DNA displacement [%] | AC50
1 | C/C(=N/NC(=O)c1cc(O)c(O)c(O)c1)c1ccc([N+](=O)[O-])cc1 | 2.7 | –
2 | N=C1/C(=C/c2ccc(-c3cccc(C(=O)O)c3)o2)C(=O)N=C2SC(CC(=O)N3CCOCC3)=NN12 | 6.55 | –
3 | CC(=O)Oc1ccc2c(c1)Oc1cc(OC(C)=O)ccc1C21OC(=O)c2ccccc21 | – | 8.39 µM (active)
4 | Cc1ccc(NC(=O)CN2C(=O)N/C(=C/c3cc(C)n(-c4ccc(C(=O)O)cc4)c3C)C2=O)cc1 | 5.76 | –
5 | O=C(COc1cccc(F)c1)Nc1nc(-c2cccnc2)cs1 | -0.97 | –
6 | COc1c2c(nc3occc13)C(CCC(C)(C)O)(OC)C(O)CC2 (stereo not drawn) | 4.96 | –
7 | O=C1CCCC2=C1C(c1ccc(O)c(O)c1)Nc1ccc3ncccc3c12 (stereo not drawn) | 1.66 | –
8 | O=C(CCN1C(=O)/C(=C\c2ccco2)SC1=S)Nc1ccc(C(=O)O)c(O)c1 | 8.25 | –
9 | COc1ccc(Cn2nnc3c(=O)[nH]c(C4CCCN(C(=O)c5ccccc5)C4)nc32)cc1 (stereo not drawn) | 0.712 | –
10 | O=S(=O)(O)c1cccc2cccc(Nc3ccccc3)c12 | 1.33 | –
11 | Oc1ccccc1C=Nc1ccccc1-c1nc2ccccc2[nH]1 | 2.82 | –
12 | Nc1c(-c2ccccn2)cnn1-c1nc(-c2ccc(F)cc2)cs1 | 9.09 | –
13 | Cc1cc[n+](-c2[nH]c(=O)sc2/C=N/N=C(\[O-])c2ccccc2)cc1C | – | 12.9 µM (active)
14 | Cc1cc(/C=N/Nc2ccc([N+](=O)[O-])cn2)c(C)n1-c1cccc(C(=O)O)c1 | 17.9 | –
15 | COc1ccccc1N1CCN(S(=O)(=O)c2c(C)[nH]c(C)c2C(=O)N2CCCC2)CC1 | 2.06 | –
16 | COC(=O)c1ccc(OCC(O)CN2CCC(C)CC2)cc1 (stereo not drawn) | -2.58 | –
17 | Nc1cccc2cc(S(=O)(=O)O)ccc12 | 5.63 | –
18 | CC(C(=O)Nc1ccccc1)N1C(=O)c2ccccc2C1=O (stereo not drawn) | -2.9 | –
19 | O=S(=O)(O)c1cc(O)c2ccc(Nc3ccccc3)cc2c1 | 8.12 | –

Row | SMILES | activity change, negative = DNA displacement [%] | AC50
20 | C=C(C)C(=O)Nc1cccc(C2=NOC3(C2)C[C@@H](C(N)=O)N(C(=O)C2(C)CC2)C3)c1 (stereo partly drawn) | 4.47 | –
21 | Cc1nn(CC(=O)c2ccc(Br)s2)c(C)c1[N+](=O)[O-] | 21.5 | –
22 | O=C(O)c1ccc(-n2cccc2/C=C2/NC(=O)N(c3cccc(Cl)c3)C2=O)cc1 | 27 | –
23 | Nc1ccc(C(=O)Nc2ccc3c(O)cc(S(=O)(=O)O)cc3c2)cc1 | 3.9 | –
24 | Cc1nc2ccccc2n2c(O)c(CC(=O)O)cc12 | – | 10.2 µM (active)
25 | Cc1[nH][nH]c(=O)c1C(c1ccc(-c2ccc(Cl)c(C(=O)O)c2)o1)c1c(C)[nH][nH]c1=O | -0.131 | –
26 | CCN(CC(=O)Nc1c(F)cccc1F)C(=O)CCCc1cccs1 | -3.02 | –
27 | CCCCN(C(=O)C(C)Oc1ccc(Br)cc1)c1c(N)n(CC(C)C)c(=O)[nH]c1=O (stereo not drawn) | 2.88 | –
28 | NNC(=S)Nc1ccc(S(=O)(=O)N2CCOCC2)cc1 | 7.25 | –
29 | C[n+]1c2cc(N)ccc2cc2ccc(N)cc21 | – | 1.66 µM (active) and 2.31 µM (active)
30 | NC(=S)NN=Cc1ccc(-c2ccc(S(=O)(=O)Nc3ncccn3)cc2)o1 | -0.734 | –
31 | Cc1ccccc1C1=C/C(=C(\SS/C(C(=O)c2ccc(OCC(=O)O)c(Cl)c2Cl)=C2\C=C(c3ccccc3C)SS2)C(=O)c2ccc(OCC(=O)O)c(Cl)c2Cl)SS1 | 7.96 | –
32 | O=C(O)C(Cc1ccccc1)N1C(=O)/C(=C/C=C/c2ccco2)SC1=S (stereo not drawn) | 14.5 | –
33 | Cc1ccc(S(=O)(=O)/N=C/c2ccc(N(C)C)cc2)cc1 | 1.03 | –
34 | Cc1n[nH]c(C)c1N1C(=O)c2cccc3c(N4CCCCCC4)ccc(c23)C1=O | – | 33.6 µM (active)
35 | Cc1ccc(C(=O)c2coc3ccc(O)c(Cl)c23)cc1 | 2.25 | –
36 | O=C(O)c1cccc(NC2=Nc3cccc4cccc2c34)c1 | 3.7 | –
37 | O=S(=O)(O)c1cc(Cl)cc(N=Nc2ccc(O)cc2O)c1O | -2.84 | –
38 | Cc1ccc(NC(=S)N/C(=N/S(=O)(=O)c2ccccc2)c2ccccc2)cc1 | 0.102 | –
